The experiment has as its system HFF. The experiment in a line: cell viability relative to DMSO control; higher = less cytotoxic. The settings on record: 1 µM; 72 h. The method, then: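 Single-dose cytotoxicity screen of the MMV Pandemic Response Box at 1 uM on human foreskin fibroblasts (HFF), 72 h at 37 C. Viability measured by MTT (OD 550 nm) and normalised to the DMSO control (% survival).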
On to `CN(C/C=C/C#CC(C)(C)C)Cc1cccc2ccccc12`, for which the cell viability turned out to be 64.9%. On to `Cc1[nH]c2ccccc2c1CCNCc1ccc(/C=C/C(=O)NO)cc1`, for which the cell viability was 19%. The figure for `CCCCc1ccc(-c2cc(C(=O)O)cc(-c3ccc(Cl)cc3)n2)cc1` is 68.9%. With `COc1c(F)c(F)cc2c(=O)c(C(=O)O)cn(C3CC3)c12`, the cell viability worked out at 69.4%. On to `CN1CCN(c2ccc3[nH]c(-c4ccc5[nH]c(-c6ccc(O)cc6)nc5c4)nc3c2)CC1`, for which the cell viability was 68.8%. `CCNC(=O)Nc1cn2c(-c3ncc(CC)cn3)cc(-c3cccnc3)cc2n1` had a cell viability of 71.6%. `CCc1cc(O)c(Oc2ccc(C(N)=O)cc2F)cc1F` had a cell viability of 67.9%.

`O=C(Nc1ccccc1)N(Cc1cc(Br)ccc1O)c1ccc(F)cc1` yielded a cell viability of 67.1%. `CCc1ccccc1OCCN1CCCCCC1` came in with a cell viability of 55.1%. With `O=C(O)CSc1cc(NS(=O)(=O)c2cccc3cccnc23)c2ccccc2c1O`, the cell viability stood at 59.6%. Consider `CO/N=C(\C(=O)N[C@@H]1C(=O)N2C(C(=O)OCOC(=O)C(C)(C)C)=C(/C=C\c3scnc3C)CS[C@H]12)c1csc(N)n1`, for which the cell viability was determined as 66%. In the case of `O=C(Nc1nnc(-c2ccccc2)o1)c1ccc(F)cc1`, the cell viability came to 65.2%.

With `NC[C@H]1O[C@H](O[C@H]2[C@H](O)[C@@H](O[C@H]3O[C@H](CO)[C@@H](O)[C@H](N)[C@H]3O)[C@H](N)C[C@@H]2N)[C@H](N)C[C@@H]1O`, the cell viability turned out to be 68.2%. The figure for `Cc1ccn2c(C(=O)NCc3ccccc3)c(C)nc2c1` is 66.8%; for `O=C(c1ccccc1)N1CCN(c2ccccc2NC(=O)C(Cl)(Cl)Cl)CC1` it is 65%. `Nc1nc2c(Cc3cccnc3)c[nH]c2c(=O)[nH]1` returned a cell viability of 65.2%.

Values taken from the supplement of paper PMC10941209.
